“And” between values parts separate entries of the source, which are not always exact repeats. Equal values may be shown once. Inconclusive results are not listed. The source made the active and inactive calls. Unless noted, calls follow the shape of the dose curve; as a rule, active = well fitted curve in the direction sought with a large enough effect; inconclusive = small, poorly fitted or top-dose-only effect, or another doubt; inactive = no such curve, though single readings can be large; an effect the other way counts as inactive or inconclusive.
Legend:
[1] = target: Cellular tumor antigen p53 (Homo sapiens) (UniProt P04637); assay: Primary qHTS for small molecule compounds that upregulate eGFP-tagged delta133p53alpha (in N-terminal) cells. (AID 2060322); conditions: NCI-H358 eGFP-delta133p53alpha fluorescence, 24 h; activation: active compounds read high;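 also: cells pre-induced with doxycycline then dosed without doxycycline; series mostly up to about 56 µM; 0% = DMSO vehicle and 100% = reference activator; nearly all actives have a fitted effect of over 75% in size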
Outline: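 NCI-H358 cells pre-induced 24 h with 10 ng/ml doxycycline for eGFP-delta133p53alpha, plated dox-free and exposed 24 h at 37C to titrated compounds. Fixed, Hoechst-stained; gated GFP peak intensity by laser scanning cytometry, normalized to DMSO (0%) and 57.5 uM 5-azacytidine (100%).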

[2] = target: Cellular tumor antigen p53 (Homo sapiens) (UniProt P04637); assay: Primary qHTS for small molecule compounds that upregulate eGFP-tagged delta133p53alpha (in C-terminal) cells. (AID 2060324);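 also: 0% = DMSO wells and 100% = 57.5 µM 5-azacytidine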
Outline: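 Doxycycline (100 ng/ml, 24 h) first induced the eGFP fusion in NCI-H358 C-terminal-tag cells. Washed-out cells then received titrated compounds for 24 h at 37 °C before paraformaldehyde fixation, Hoechst staining and cytometric GFP quantification.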

[3] = target: Aldehyde dehydrogenase, mitochondrial (Homo sapiens) (UniProt P05091); assay: qHTS for Inhibitors of the Aldehyde Dehydrogenase Family (ALDH2) Validation screens (AID 2061302; active = well fitted inhibition curve with a large enough effect; title and protocol of this record describe different tests;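 also: plate controls were DMSO vehicle for no effect and maximal DPI positive control response for full effect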)
[4] = target: Retinaldehyde dehydrogenase 3 (Homo sapiens) (UniProt P47895); assay: qHTS for Inhibitors of the Aldehyde Dehydrogenase Family (ALDH1A3) Validation screen (AID 2061312); also: % is scaled to controls: 0 for no effect and ±100 for the full control effect; nearly all actives have a fitted effect of over 45% in size

Cellular tumor antigen p53 (Homo sapiens), sequence (P04637 whole entry, looked up, the tested form may be a part): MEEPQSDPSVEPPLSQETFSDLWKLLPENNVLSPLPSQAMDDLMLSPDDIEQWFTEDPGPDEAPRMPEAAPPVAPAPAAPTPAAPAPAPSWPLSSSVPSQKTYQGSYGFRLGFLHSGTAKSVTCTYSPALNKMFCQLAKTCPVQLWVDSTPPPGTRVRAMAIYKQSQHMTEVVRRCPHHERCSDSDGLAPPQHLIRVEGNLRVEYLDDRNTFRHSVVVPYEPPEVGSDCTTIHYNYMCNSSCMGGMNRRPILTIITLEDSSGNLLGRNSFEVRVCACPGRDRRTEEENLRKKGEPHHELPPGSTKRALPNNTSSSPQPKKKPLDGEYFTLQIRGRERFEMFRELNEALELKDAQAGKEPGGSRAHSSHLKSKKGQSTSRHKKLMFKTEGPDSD

CN1C2CCC1CC(OC(c1ccccc1)c1ccccc1)C2 (centres undefined)
inactive: activation [1] -19.6% | Potency [2] | Potency [3] | Potency [4]

CNc1ncnc2c1ncn2[C@@H]1O[C@H](CO)[C@@H](O)[C@H]1O
inactive: activation [1] 5.48% | Potency [2] | Potency [3] | Potency [4]

Nc1nc2c(ncn2[C@@H]2O[C@H](CO)[C@@H](O)[C@@H]2O)c(=O)[nH]1
inactive: activation [1] -6.66% | Potency [2] | Potency [3] | Potency [4]

O=C(c1ccc2c(c1)OCCO2)N1CCCCC1
inactive: activation [1] 8.27% | Potency [2] | Potency [3] | Potency [4]

O=C(CCSCc1ccco1)NNC(=O)N1Cc2ccccc2Oc2ccc(Cl)cc21
inactive: activation [1] 22% | Potency [2] | Potency [3] | Potency [4]

CNCCCN1c2ccccc2CCc2ccccc21
inactive: activation [1] 14.2% and -26.6% | Potency [2] | Potency [3] | Potency [4]

c1ccc(-c2ccccn2)nc1
inactive: activation [1] -21.2% | Potency [2] | Potency [3] | Potency [4]

COC(=O)C(N)Cc1ccc(Cl)cc1 (centres undefined)
inactive: activation [1] -12% | Potency [2] | Potency [3] | Potency [4]

Clc1cccc(Cl)c1NC1=NCCN1
inactive: activation [1] -3.23% and -7.34% and -13.7% | Potency [2] | Potency [3] | Potency [4]

NC1=NCC2c3ccccc3Cc3ccccc3N12 (centres undefined)
inactive: activation [1] -14.2% and -12.4% | Potency [2] | Potency [3] | Potency [4]

COCCc1ccc(OCC(O)CNC(C)C)cc1 (centres undefined)
inactive: activation [1] 4.18% and 10.1% | Potency [2] | Potency [3] | Potency [4]

CC[C@@H](C)[C@H]1O[C@]2(CC[C@H]1C)C[C@@H]1C[C@@H](CC=C(C)[C@@H](O[C@H]3C[C@H](OC)[C@@H](O[C@H]4C[C@H](OC)[C@@H](O)[C@H](C)O4)[C@H](C)O3)[C@@H](C)C=CC=C3CO[C@@H]4[C@H](O)C(C)=C[C@@H](C(=O)O1)[C@]34O)O2
inactive: activation [1] -12.1% | Potency [2] | Potency [3] | Potency [4]

OC1(c2ccc(Cl)cc2)CCN(Cc2c[nH]c3ccccc23)CC1
inactive: activation [1] -4.41% | Potency [2] | Potency [3] | Potency [4]

Cc1nc2c(OCc3ccccc3)cccn2c1CC#N
inactive: activation [1] 7.44% | Potency [2] | Potency [3] | Potency [4]

CN=C(N)NCCC[C@H](N)C(=O)O
inactive: activation [1] -4.6% | Potency [2] | Potency [3] | Potency [4]

CN1C(=O)CC[C@H]1c1cccnc1
inactive: activation [1] -11.7% and 28% | Potency [2] | Potency [3] | Potency [4]

CCCn1c(=O)c(C)cn2nc(N)nc12
inactive: activation [1] -37.9% | Potency [2] | Potency [3] | Potency [4]

COCc1nc2c([nH]1)c(=O)n(C)c(=O)n2CC(C)C
inactive: activation [1] 12.4% | Potency [2] | Potency [3] | Potency [4]

CN(C)C(=O)Oc1cccc([N+](C)(C)C)c1
inactive: activation [1] -10.7% and -13.7% | Potency [2] | Potency [3] | Potency [4]

CC(=O)NNC(=O)N1Cc2ccccc2Oc2ccc(Cl)cc21
inactive: activation [1] -0.739% | Potency [2] | Potency [3] | Potency [4]

CCC(=O)N1CCN(C(=O)c2ccccc2)CC1
inactive: activation [1] -16% | Potency [2] | Potency [3] | Potency [4]

C(=C\c1ccccc1)/CN1CCN(C(c2ccccc2)c2ccccc2)CC1
inactive: activation [1] -1.67% and -21% | Potency [2] | Potency [3] | Potency [4]

CNC(=O)[C@H]1O[C@@H](n2cnc3c(NCc4ccc(N)cc4)ncnc32)[C@H](O)[C@@H]1O
inactive: activation [1] -32.5% | Potency [2] | Potency [3] | Potency [4]

COC(=O)C(C)(N)Cc1ccc(O)cc1 (centres undefined)
inactive: activation [1] -5.7% | Potency [2] | Potency [3] | Potency [4]

CN(C)CCOC(=O)COc1ccc(Cl)cc1
inactive: activation [1] -18.4% and -20.3% | Potency [2] | Potency [3] | Potency [4]

OC[C@H]1O[C@@H](n2cnc3cncnc32)[C@H](O)[C@@H]1O
inactive: activation [1] -14.1% | Potency [2] | Potency [3] | Potency [4]

CCN(CC)CCCCCCCCOC(=O)c1cc(OC)c(OC)c(OC)c1
inactive: activation [1] -40.3% | Potency [2] | Potency [3] | Potency [4]

COc1ccccc1N1CCN(CCCCN2C(=O)c3ccccc3C2=O)CC1
inactive: activation [1] -14.4% | Potency [2] | Potency [3] | Potency [4]

CCC1C(=O)OCC1Cc1cncn1C (centres undefined)
inactive: activation [1] -0.565% and -54.1% and -41.4% | Potency [2] | Potency [3] | Potency [4]

COc1ccc(-c2ccc(N)[n+](CCCC(=O)O)n2)cc1
inactive: activation [1] -20% | Potency [2] | Potency [3] | Potency [4]

Clc1nccc2c1ccc1ccccc12
inactive: activation [1] -42.2% | Potency [2] | Potency [3] | Potency [4]

CN(C)C(N)=NCCC[C@H](N)C(=O)O
inactive: activation [1] -10.9% | Potency [2] | Potency [3] | Potency [4]

CCOC(=O)C12CC1/C(=N/O)c1ccccc1O2 (centres undefined)
inactive: activation [1] -19.2% | Potency [2] | Potency [3] | Potency [4]

Nn1nnc2ccccc21
inactive: activation [1] 15.1% | Potency [2] | Potency [3] | Potency [4]

C[C@](N)(Cc1ccc(O)cc1)C(=O)O
inactive: activation [1] -4.18% and 8.39% | Potency [2] | Potency [3] | Potency [4]

CC(C)(C)NC[C@H](O)COc1nsnc1N1CCOCC1
inactive: activation [1] -9.94% | Potency [2] | Potency [3] | Potency [4]

CN1C2CC(OC(=O)[C@H](CO)c3ccccc3)CC1C1OC12 (some centres undefined)
inactive: activation [1] -3.28% | Potency [2] | Potency [3] | Potency [4]

O=C(O)CCCCCCCC(=O)O
inactive: activation [1] 17.5% and -5.1% | Potency [2] | Potency [3] | Potency [4]

CC(C)NC[C@H](O)COc1cccc2[nH]ccc12
inactive: activation [1] 15.4% | Potency [2] | Potency [3] | Potency [4]

CN(C)CCN(Cc1cccs1)c1ccccn1
inactive: activation [1] -15.3% and -8.14% | Potency [2] | Potency [3] | Potency [4]

Nc1ccc(S(=O)(=O)Nc2ccnn2-c2ccccc2)cc1
inactive: activation [1] 12.6% and 48.1% and -20.4% | Potency [2] | Potency [3] | Potency [4]

NCCCS(=O)(=O)O
inactive: activation [1] 14.5% | Potency [2] | Potency [3] | Potency [4]

COC(=O)c1c(C)[nH]c(C)c1C(=O)c1ccccc1Cc1ccccc1
inactive: activation [1] -23.2% | Potency [2] | Potency [3] | Potency [4]

CCCCCCCCCCC/C=C\C(C)(C)/C=C\CCCC(=O)O
inactive: activation [1] -22.9% | Potency [2] | Potency [3] | Potency [4]

C[N+]1(C)C2CC(OC(=O)[C@H](CO)c3ccccc3)CC1C1OC12 (some centres undefined)
inactive: activation [1] 4.68% and -6.58% | Potency [2] | Potency [3] | Potency [4]

CNc1ncnc2c1ncn2[C@H]1C[C@H](OP(=O)(O)O)[C@@H](COP(=O)(O)O)O1
inactive: activation [1] 3.4% | Potency [2] | Potency [3] | Potency [4]

CCCn1c(=O)[nH]c(=O)c2[nH]cnc21
inactive: activation [1] 24.9% | Potency [2] | Potency [3] | Potency [4]

CN(C)C(=O)Oc1ccc[n+](C)c1
inactive: activation [1] -10.7% and 11.9% | Potency [2] | Potency [3] | Potency [4]

N=S(=O)(O)Cc1noc2ccccc12
inactive: activation [1] -35.5% | Potency [2] | Potency [3] | Potency [4]

CC1CNCCN1S(=O)(=O)c1cccc2cnccc12 (centres undefined)
inactive: activation [1] -28.4% | Potency [2] | Potency [3] | Potency [4]

c1ccc(C2CN3CCSC3=N2)cc1 (centres undefined)
inactive: activation [1] 27% | Potency [2] | Potency [3] | Potency [4]

C#C[C@]1(O)CC[C@H]2[C@@H]3CCC4=Cc5oncc5CC4(C)[C@H]3CCC21C (some centres undefined)
inactive: activation [1] -35.6% | Potency [2] | Potency [3] | Potency [4]

C[N+](C)(C)CC=O
inactive: activation [1] -21.7% | Potency [2] | Potency [3] | Potency [4]

N[C@@H](Cc1ccc(O)c(I)c1)C(=O)O
inactive: activation [1] -4.51% | Potency [2] | Potency [3] | Potency [4]

CN(C(=O)CCCOc1ccc2[nH]c(=O)ccc2c1)C1CCCCC1
inactive: activation [1] -9.21% and -37.7% | Potency [2] | Potency [3] | Potency [4]

CCN(Cc1ccncc1)C(=O)C(CO)c1ccccc1 (centres undefined)
inactive: activation [1] 3.95% and 13.2% | Potency [2] | Potency [3] | Potency [4]

C[C@@H](CN1CCC(Cc2ccccc2)CC1)[C@@H](O)c1ccc(O)cc1
inactive: activation [1] -9.23% | Potency [2] | Potency [3] | Potency [4]

CNCCc1cnc(CCC(c2ccccc2)c2ccccc2)[nH]1
inactive: activation [1] -38.1% | Potency [2] | Potency [3] | Potency [4]

CCN(CC)CCCN(c1ccccc1)C1Cc2ccccc2C1
inactive: activation [1] -2.82% and -37.7% | Potency [2] | Potency [3] | Potency [4]

CSc1ccccc1N1CCN(CCCCCC(=O)NC2CCCc3ccccc32)CC1 (centres undefined)
inactive: activation [1] -61.7% | Potency [2] | Potency [3] | Potency [4]

COC1(C2=NCCN2)COc2ccccc2O1 (centres undefined)
inactive: activation [1] -0.599% | Potency [2] | Potency [3] | Potency [4]

O=c1[nH]c2cc([N+](=O)[O-])c([N+](=O)[O-])cc2[nH]c1=O
inactive: activation [1] 41.5% | Potency [2] | Potency [3] | Potency [4]

NC(N)=NC(=O)c1nc(Cl)c(N2CCCCCC2)nc1N
inactive: activation [1] -39.1% | Potency [2] | Potency [3] | Potency [4]

CC(N)(Cc1ccc(O)cc1)C(=O)O (centres undefined)
inactive: activation [1] -18.1% | Potency [2] | Potency [3] | Potency [4]

COC(=O)[C@H](NC(=O)c1cc(-c2ccccc2)nc2ccccc12)c1ccccc1
inactive: activation [1] 6.75% | Potency [2] | Potency [3] | Potency [4]

CCCCCCCC/C=C\CCCCCCCC(=O)NCCc1ccc(O)c(O)c1
inactive: activation [1] 9.28% | Potency [2] | Potency [3] | Potency [4]
